Structures are written as SMILES. Hit rate of the full screen: of about 360,000 compounds, about 950 (0.26%) were called active. Only a selection was taken, and actives are over-represented in it overall. Unmarked numbers belong to inactive results. Rule as the data show it: active = inhibition above about 11%; inactive = the rest.

The source of these data is PubChem BioAssay AID651602 (The Scripps Research Institute Molecular Screening Center, 2012).

This experiment can be described thus: reduced absorbance of E. coli cultures with phage – HTS, RecBCD inhibitor project, primary screen (AID 651602). Particulars: growth absorbance, at 11.9 µM, active compounds read high.
On to `COC(=O)c1ccc(CN2C(=O)[C@]3(OCCC=C[C@H]3C)c3c(Br)cccc32)cc1`, for which the inhibition is 1.58%.

Turning to `NC1=NC(=O)C(Cc2cccc(Cl)c2)S1` (stereo not given), the inhibition was 2.84%.

Consider `Oc1c(Cl)cc(Cl)c(Cl)c1Cc1c(O)c(Cl)cc(Cl)c1Cl`, for which the inhibition was 17.2% (active).

For the molecule `C[C@H]1CN([C@@H](C)CO)C(=O)CCCn2nncc2CO[C@@H]1CN(C)C(=O)Nc1ccc(N2CCN(C)CC2)cc1`, the inhibition is 0.4%.

Consider `C=CCN=C1NC(c2cccc(C(F)(F)F)c2)C(C(=O)OC)=C(C)N1C` (stereo not given), for which the inhibition is 2.4%.

With `COCCNC(=S)N(C)[C@H]1C[C@H]2c3[nH]c4ccccc4c3CCN2C[C@H]1[C@H](C)O`, the inhibition was 0.63%.

Regarding `CC1CN(C(=S)Nc2ccccc2F)CC(C)O1` (stereo not given), the inhibition was 2.38%.

`CCNC(=S)N(CCc1c(C)[nH]c2ccc(C)cc12)Cc1ccco1`: the inhibition is 13.2% (active).

With `COc1ccc2c(c1)c(=Cc1ccc(N(C)C)cc1)c1cc(-c3ccccc3)[n+](C)n12`, the inhibition is 23.7% (active).

`Cc1cn(C2OC[C@@H](O)[C@@H]2CO)c(=O)[nH]c1=O` (stereo not given in full): the inhibition is 0.95%.

As for `CC[C@H](C)[C@H]1CNC(=O)C(=O)N1CC1CCN(CCc2ccc(OC)c(OC)c2)CC1`, the inhibition is 1.03%.

Consider `CCCCNC(=O)c1cn(CC)c2cc(N3CCN(C(=O)c4ccco4)CC3)c(F)cc2c1=O`, for which the inhibition is 1.02%.

Turning to `CCN(CC)S(=O)(=O)c1ccc(N2CCCC2)c(NC(=O)c2ccc([N+](=O)[O-])o2)c1`, the inhibition was 0.78%.

Consider `O=C1NC(=Nc2ccc(Cl)cc2)SC1Cc1cccc(Cl)c1Cl` (stereo not given), for which the inhibition is 3.76%.

As to `Brc1ccc(COCCc2cn(Cc3ccccc3)c3ccccc23)cc1`, the inhibition is 2.34%.

Take `Cc1cc2c(nc1C)CCCN2C`: the inhibition is 1.32%.

Take `COC(=O)c1cc2c(c3c4cc(F)ccc4n(S(=O)(=O)c4ccccc4)c13)C(=O)N(Cc1ccccc1OC)C2`: the inhibition was 0.23%.

Consider `Cc1ccc(N)cc1CN1CCN(c2ncc(Cc3ccccc3)cn2)CC1`, for which the inhibition is 1.25%.

For `O=C(Nc1ccc(Br)cn1)c1ccc([N+](=O)[O-])cc1Cl`, the inhibition was 1.57%.

For the molecule `C=CC1=C(C(=O)O)N2C(=O)[C@@H](NC(=O)/C(=N/OCC(=O)O)c3csc(N)n3)[C@H]2SC1`, the inhibition was 102% (active).

As to `O=C(CSc1ccc(-c2ccc(-n3cccn3)cc2)nn1)Nc1ccc([N+](=O)[O-])cc1`, the inhibition was -0.99%.

Regarding `CC1CCCN(c2cccc3c2S(=O)(=O)N(Cc2ccc(F)cc2)[C@@H](C)[C@H](c2ccccc2)O3)C1` (stereo not given in full), the inhibition is 1.59%.

For the molecule `NC(=S)NN=Cc1ccc(OC(=O)COc2cc(Cl)c(Cl)cc2Cl)cn1`, the inhibition was 11.6% (active).

Consider `Cc1cn([C@H]2C[C@H](O)[C@@H](/C=C/C(=O)NCCCc3ccccc3)O2)c(=O)[nH]c1=O`, for which the inhibition is 3.27%.

For `O=S(=O)(c1cccs1)N1CCCc2nc(-c3ccc(Br)cc3)ccc21`, the inhibition is 3.49%.

Consider `O=C(Nc1ccc(F)cc1)C1CCN(C(=O)c2ccc([N+](=O)[O-])cc2)CC1`, for which the inhibition is 1.84%.

Consider `CCCCCCCCN1C(=O)[C@@H](CC(=O)N2CCN(C(=O)OCC)CC2)C[C@@]2(C(=O)OC)C1=C[C@H](C1CCCC1)O[C@@H]2C`, for which the inhibition was 0.85%.

As to `O=C(Nc1ccc(Cl)c(Cl)c1)N1CC=C(c2ccccc2)CC1`, the inhibition is 3.32%.

For `COc1cccc(C(O)c2ncc(-c3ccc4ccccc4c3)[nH]2)c1` (stereo not given), the inhibition was 12.1% (active).

In the case of `N#Cc1ccc(OCCCN2CCC(C(O)(c3ccccc3)c3ccccc3)CC2)c(F)c1`, the inhibition was 0.63%.

With `O=c1[nH]c(-c2ccccc2)cn1C1CCN(Cc2ccc(-c3nc4ccc(F)cc4nc3-c3ccccc3)cc2)CC1`, the inhibition was 0.95%.

Take `CC1CCN(C(=O)c2ncn3c2C(=O)N[C@@H](C)C3)CC1`: the inhibition is 0.88%.

With `CCOc1ccc(N(CC(=O)Nc2ccccc2F)S(=O)(=O)c2c(C)[nH]c(=O)[nH]c2=O)cc1`, the inhibition was 3.53%.

Regarding `CC(C)[C@@H](C)/C=C/[C@@H](C)[C@H]1CC[C@@H]2[C@]1(C)CCC1[C@]23C=C[C@]2(C[C@@H](O)CC[C@]12C)N(c1ccc([N+](=O)[O-])cn1)O3` (stereo not given in full), the inhibition was -0.39%.

Turning to `COC(=O)C1=C(C)N(Cc2ccccc2C(F)(F)F)C(=NCC2CC2)NC1c1cccc(Cl)c1` (stereo not given), the inhibition is 0.63%.

`O=C(O)Cn1cnc2c(NCc3ccccc3)ncnc21`: the inhibition was -1.71%.

`COC(=O)[C@]12C[C@H](CC(=O)N3CCN(C(=O)C4CC4)CC3)C(=O)N(Cc3ccc4c(c3)OCO4)C1=C[C@H](C(C)(C)C)O[C@@H]2C`: the inhibition was 2.87%.

For `CCOC(=O)c1ccc(NC(=O)CCn2c(=O)oc3ccccc32)cc1`, the inhibition was 1.49%.

Regarding `Nc1ncnc2c1ncn2[C@@H]1O[C@H](C(=O)N[C@@H](CCc2ccccc2)C(=O)NCC(=O)N2CCOCC2)[C@@H](O)[C@H]1O`, the inhibition was 2.03%.

`COCCNC(=S)N(CCc1c(C)[nH]c2ccc(C)cc12)Cc1cccnc1`: the inhibition is 2.3%.

Take `CN1C(=O)C2CC(O)C(SC3CC4C(=O)N(C)C(=O)C4CC3O)CC2C1=O` (stereo not given): the inhibition is 5.11%.

As to `C/C(=N\Nc1ccc(Cl)nn1)c1ccccc1O`, the inhibition was -5.1%.

As to `COc1ccc(-c2ccccc2C2Cc3nnccc3CN2C(=O)Nc2ccccc2)cc1` (stereo not given), the inhibition was 3.48%.

Take `Nc1ccn([C@@H]2O[C@H](C(=O)N[C@H]3CCCCNC3=O)[C@@H](O)[C@H]2O)c(=O)n1`: the inhibition is 1.72%.

Regarding `Cn1ccc(=Nc2ccc(NC(=O)c3ccc(N=c4ccn(C)c5ccc([N+](=O)[O-])cc45)cc3)cc2)cc1`, the inhibition was 70.7% (active).

Turning to `NC(=O)NCCCC(=O)O`, the inhibition is 3.55%.

In the case of `CC(=O)N(O)CCCCCNC(=O)CCC(=O)N(O)CCCCCNC(=O)CCC(=O)N(O)CCCCCNC(=O)CCC(=O)O`, the inhibition is 11.2% (active).

For `CCCCCCn1cc(C(=O)O)c(=O)c2cc(F)c(N3CCCCC3)cc21`, the inhibition is 1.18%.

As to `CC(=NNC(N)=O)c1ccc(Cl)c(-n2cccc2)c1`, the inhibition was 5.68%.

For `O=C(CSc1ccc(-c2ccccn2)nn1)Nc1ccccc1`, the inhibition was 12.9% (active).

As to `CCCCCCCCN1C(=O)[C@@H](CC(=O)NCc2ccc(C)o2)C[C@@]2(C(=O)OC)C1=C[C@H](C(C)(C)C)O[C@@H]2C`, the inhibition was 4.26%.

Take `O=S1(=O)c2c(cccc2N2CCCCC2)O[C@H](COCc2ccccc2)CN1C1CC1`: the inhibition was 1.52%.

As for `COC(=O)C1=C(C)N(Cc2cccc(C(F)(F)F)c2)C(=NCc2cccc(C(F)(F)F)c2)NC1c1ccccc1C(F)(F)F` (stereo not given), the inhibition was 9.37%.

For the molecule `C=C1c2c(Cl)ccc(O)c2C(O)=C2C(=O)[C@]3(O)C(O)=C(C(N)=O)C(=O)[C@@H](N(C)C)[C@@H]3[C@@H](O)C12` (stereo not given in full), the inhibition was 102% (active).

`COc1cc(NC(=O)CSc2ccc(-c3cccnc3)nn2)cc(OC)c1`: the inhibition was 0.39%.

Consider `COc1ccc(C2=CN(Cc3ccccc3)C(c3ccc(OC)cc3)CC2=O)cc1` (stereo not given), for which the inhibition was 3.64%.

As to `CC(C)CNc1cccc2c1S(=O)(=O)N[C@H](CC(C)C)CO2`, the inhibition is 2%.

As to `CCN1CCN(C(=O)N[C@@H](C(=O)N[C@@H]2C(=O)N3C(C(=O)O)=C(CSc4nnnn4C)CS[C@H]23)c2ccc(O)cc2)C(=O)C1=O`, the inhibition is 103% (active).

Consider `O=C(N[C@H](Cc1ccccc1)C(=O)N1CCCN(Cc2cccs2)CC1)[C@H]1O[C@@H](n2ccc(=O)[nH]c2=O)[C@H](O)[C@@H]1O`, for which the inhibition was 3.33%.

Regarding `O=C1CCC(=O)N(O)CCCCCNC(=O)CCC(=O)N(O)CCCCCNC(=O)CCC(=O)N(O)CCCCCN1`, the inhibition is 23.5% (active).

As to `O=C1c2ccccc2NC(c2ccc(-c3cccc(Cl)c3)o2)N1O` (stereo not given), the inhibition is 21% (active).

For the molecule `COC(=O)C1=C(C(=O)OC)C2C=C(C(C)C)C1C(=O)C2(C)O` (stereo not given), the inhibition is 3.33%.

Take `O=C(CC(=O)N/N=C\c1cccc(Cl)c1Cl)NCc1ccccc1`: the inhibition is 3.05%.

Take `O=C(NN=Cc1ccccc1O)NN=Cc1ccccc1O`: the inhibition is 12.4% (active).

Turning to `CC(C)=CC(=O)Nc1nnc(-c2ccc(F)cc2)s1`, the inhibition was 1.99%.

As to `Cc1ccccc1C(=O)N[C@H](C(=O)N1CCC[C@H]1C(=O)NCc1ccccc1)C(C)C`, the inhibition was -1.25%.

As to `NC(=O)c1ncn([C@@H]2O[C@H](C(=O)O)[C@@H](O)[C@H]2O)n1`, the inhibition is 0.63%.

For `CCOC(=O)NN1C(=O)c2ccccc2NC1c1cccc(O)c1` (stereo not given), the inhibition was 2.82%.

`O=S1(=O)c2ccc(Br)cc2-n2nncc2CN1Cc1cccc(Cl)c1`: the inhibition is -0.4%.

On to `CCOC(=O)N1CCN(C(=O)C[C@H]2C[C@@]3(C(=O)OC)C(=C[C@H](C4CCCC4)O[C@@H]3C)N(Cc3ccccc3)C2=O)CC1`, for which the inhibition is -1.47%.

A word on the inhibition: it is the relative decrease from the control value, in per cent.
